PubChem BioAssay (Tox21)
Inconclusive results are not listed. The source made the active and inactive calls. Unless noted, calls follow the shape of the dose curve; as a rule, active = well fitted curve in the direction sought with a large enough effect in the repeat runs; inconclusive = weak or mixed curves; inactive = no such curve, though single readings can be large; an effect the other way counts as inactive or inconclusive.

What was measured:
[1] = qHTS assay to identify small molecule agonists of the vitamin D receptor (VDR) signaling pathway - cell viability counter screen (AID 743224); also: nearly all actives have a fitted effect of over 50% in size
Method in brief: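 Plated VDR-bla cells (4 h, 37C) received compound, incubated 16 h, then LiveBLAzer substrate 2 h RT; CellTiter-Glo added afterwards, luminescence read at 30 min.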

[2] = qHTS assay to identify small molecule agonists of the NFkB signaling pathway (AID 1159509; active = well fitted curve in the direction sought with a large enough effect in the signal ratio in the repeat runs, not every such curve was filed as active; the % refers to the signal ratio)
Method in brief: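 After overnight attachment, reporter cells received test compounds, DMSO or positive controls and were incubated 5 hr at 37 C. FRET substrate was then added for 1.5 hr at room temperature before dual-emission fluorescence reading.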

[3] = qHTS assay to identify small molecule agonists of the endoplasmic reticulum stress response signaling pathway (AID 1159516; active = well fitted activation curve with a large enough effect in the signal ratio in the repeat runs, not every such curve was filed as active; the % refers to the signal ratio)
Method in brief: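 An ESRE-bla HeLa cell assay: compounds were pin-transferred from DMSO onto overnight-plated cells and left 5 hr at 37 C. Substrate was then loaded for 2 hr at room temperature before reading fluorescence at 460 nm and 530 nm.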

[4] = qHTS assay to identify small molecule agonists of the endoplasmic reticulum stress response signaling pathway - cell viability counter screen (AID 1159517; calls by dose curve;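 also: HeLa cells carrying an ER stress response element beta-lactamase reporter; nearly all actives have a fitted effect of over 50% in size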)
Method in brief: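 Luminescence readout: CellTiter-Glo, 30 min RT, same wells as the ESRE-bla reporter read. HeLa ESRE-bla, 1,500 cells/well, o/n 37 C; cpd 5 hr 37 C/5% CO2.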

[5] = qHTS assay to identify small molecule antagonists of the retinoid-related orphan receptor gamma (ROR-gamma) signaling pathway - cell viability counter screen (AID 1159520); also: nearly all actives have a fitted effect of over 50% in size
Method in brief: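 Tet-on ROR gamma CHO cells (1,000/well) were plated 4 hr, given compounds in DMSO for 2 hr at 37 C, then induced with 1 uM final doxycycline for 16 hr. Viability was read as ATP by CellTiter-Glo luminescence after 30 min.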

[6] = molecular target: Nuclear receptor ROR-gamma (Homo sapiens) (UniProt P51449); test: qHTS assay to identify small molecule antagonists of the retinoid-related orphan receptor gamma (ROR-gamma) signaling pathway (AID 1159521;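 also: CHO cells with doxycycline inducible ROR-gamma driving an RORE luciferase reporter; top concentration of the series differs between compounds; nearly all actives have a fitted effect of over 50% in size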)
Method in brief: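 Luminescence readout (ONE-Glo, 30 min RT) after 16 h doxycycline induction; loss of signal scored as antagonism. CHO cells with TET-inducible RORγ and RORE-LUC reporter; compounds added 2 h before 1 uM final doxycycline.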

[7] = qHTS assay to identify small molecule agonists of the AP-1 signaling pathway - cell viability counter screen (AID 1159525; calls by dose curve; also: nearly all actives have a fitted effect of over 55% in size)
Method in brief: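 ME-180 AP-1-bla, 2500 cells/well, Opti-MEM + 0.5% dialyzed FBS; overnight 37 °C; cpd 15-pt titration, 5 h 37 °C; CellTiter-Glo 30 min RT; luminescence read; normalised to TOAB and DMSO controls.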

[8] = qHTS assay to identify small molecule agonists of the AP-1 signaling pathway (AID 1159526; calls by dose curve)
[9] = molecular target: Retinoic acid receptor RXR-alpha (Homo sapiens) (UniProt P19793); test: qHTS assay to identify small molecule agonists of the RXR signaling pathway (AID 1159527; calls by dose curve; also: nearly all actives have a fitted effect of over 35% in size)
Chain of Retinoic acid receptor RXR-alpha (Homo sapiens) (P19793 whole entry, looked up): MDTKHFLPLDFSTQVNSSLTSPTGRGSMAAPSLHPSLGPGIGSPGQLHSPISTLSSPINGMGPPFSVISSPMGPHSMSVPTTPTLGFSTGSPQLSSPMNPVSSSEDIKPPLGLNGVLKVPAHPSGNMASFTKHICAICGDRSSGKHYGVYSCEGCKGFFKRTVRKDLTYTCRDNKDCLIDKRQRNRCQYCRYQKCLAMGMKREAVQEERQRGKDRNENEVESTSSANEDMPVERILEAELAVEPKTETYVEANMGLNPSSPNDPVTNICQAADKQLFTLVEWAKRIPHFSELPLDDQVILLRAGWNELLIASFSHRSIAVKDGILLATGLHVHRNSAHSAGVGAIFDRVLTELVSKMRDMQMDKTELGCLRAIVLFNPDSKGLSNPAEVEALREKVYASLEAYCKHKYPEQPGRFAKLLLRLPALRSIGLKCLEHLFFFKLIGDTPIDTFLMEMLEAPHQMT
Method in brief: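 Agonist mode; 9-cis retinoic acid positive control. HEK 293T UAS-bla reporter cells, 2% charcoal-stripped FBS, 16 hr compound exposure at 37 C/5% CO2. LiveBLAzer B/G FRET substrate 2 hr RT; ex 405, em 460/530 nm.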

[10] = qHTS assay to identify small molecule agonists of the RXR signaling pathway - cell viability counter screen (AID 1159529); also: nearly all actives have a fitted effect of over 50% in size
Method in brief: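 Luminescence from CellTiter-Glo (30 min, RT) measured viability in the same wells as the beta-lactamase reporter readout. Cells: GeneBLAzer RXR-alpha HEK 293T, 2% charcoal-stripped FBS. Compound exposure 16 hr, 37 C.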

[11] = qHTS assay to identify small molecule antagonists of the retinoid acid receptor (RAR) signaling pathway - cell viability counter screen (AID 1159551); also: nearly all actives have a fitted effect of over 35% in size
Method in brief: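 Retinol-stimulated (1 uM final) C3RL4 cells, compound 6 h, 37 C; readout CellTiter-Glo luminescence (ATP) after 30 min RT incubation.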

[12] = qHTS assay to identify small molecule antagonists of the retinoic acid receptor (RAR) signaling pathway (AID 1159552; also: nearly all actives have a fitted effect of over 50% in size)
Method in brief: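 Luminescence from a RARE luciferase reporter in C3RL4 cells served as read-out. Cells received compounds together with 1 uM final retinol and incubated 6 hr at 37 C before detection reagent was added for 30 min at room temperature.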

[13] = qHTS assay to identify small molecule agonists of the retinoic acid receptor (RAR) signaling pathway (AID 1159553); conditions: C3RL4 RARE luciferase reporter, agonist, 6 h; activation: at 73.3 µM (top of the series)
Method in brief: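 Reporter readout comes from luciferase under RARE control in C3RL4 cells; compound exposure lasts 6 hr at 37 C in 5% CO2, and luminescence is recorded following a 30 min room-temperature incubation with reagent.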

[14] = qHTS assay to identify small molecule antagonists of the estrogen related receptor (ERR) signaling pathway from Tox21 library - cell viability counter screen (AID 1224834); also: nearly all actives have a fitted effect of over 30% in size
Method in brief: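 After 17.5 h of compound exposure at 37 C, ERR cells are incubated with CellTiter-Fluor for 30 min and fluorescence intensity serves as the viability measure.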

[15] = molecular target: Luciferin 4-monooxygenase (Photinus pyralis) (UniProt P08659); test: qHTS assay to identify small molecule inhibitors of firefly luciferase (AID 1224835); also: nearly all actives have a fitted effect of over 25% in size
Chain of Luciferin 4-monooxygenase (Photinus pyralis) (P08659 whole entry, looked up): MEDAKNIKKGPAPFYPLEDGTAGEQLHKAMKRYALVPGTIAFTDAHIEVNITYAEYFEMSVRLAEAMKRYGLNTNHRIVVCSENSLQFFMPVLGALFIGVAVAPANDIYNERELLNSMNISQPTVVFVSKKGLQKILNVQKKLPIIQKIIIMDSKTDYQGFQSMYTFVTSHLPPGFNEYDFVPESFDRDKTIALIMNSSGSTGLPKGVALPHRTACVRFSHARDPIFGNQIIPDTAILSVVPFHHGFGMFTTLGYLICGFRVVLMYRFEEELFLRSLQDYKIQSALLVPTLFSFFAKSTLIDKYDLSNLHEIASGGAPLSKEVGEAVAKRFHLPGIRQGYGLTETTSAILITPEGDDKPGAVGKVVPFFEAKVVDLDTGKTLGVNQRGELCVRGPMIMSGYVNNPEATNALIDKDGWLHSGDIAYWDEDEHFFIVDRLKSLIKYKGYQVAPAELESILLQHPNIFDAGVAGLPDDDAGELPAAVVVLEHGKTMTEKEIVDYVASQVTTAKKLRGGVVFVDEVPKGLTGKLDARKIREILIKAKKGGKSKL
Method in brief: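 Quantitative HTS format; KM concentrations of both substrates. Purified P. pyralis FLuc activity quantified from luminescence images.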

[16] = qHTS assay to identify small molecule agonists of the constitutive androstane receptor (CAR) signaling pathway - cell viability counter screen (AID 1224836); also: nearly all actives have a fitted effect of over 45% in size
Method in brief: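 Viability read-out: CellTiter-Fluor fluorescence after 23 h compound exposure at 37 C/5% CO2 in double-stable HepG2-CYP2B6-hCAR cells, with PK11195 present at 0.75 uM final; compounds tested in 15-point titration.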

[17] = qHTS assay to identify small molecule antagonists of the constitutive androstane receptor (CAR) signaling pathway - cell viability counter screen (AID 1224837); also: nearly all actives have a fitted effect of over 45% in size
Method in brief: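 Counter screen run in HepG2-CYP2B6-hCAR cells: 4 hr settle, compound titration (15 concentrations) with 50 nM CITCO, 23 hr at 37 C/5% CO2, CellTiter-Fluor fluorescence.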

[18] = qHTS assay to identify small molecule antagonists of the vitamin D receptor (VDR) signaling pathway - cell viability counter screen (AID 743225); also: nearly all actives have a fitted effect of over 50% in size
Method in brief: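 Viability counter screen run in the same wells as the beta-lactamase reporter assay: HEK 293T VDR-UAS-bla cells, 16 h compound exposure at 37C with 3 nM (final) 1-alpha,25-dihydroxyvitamin D3. CellTiter-Glo luminescence, 30 min, room temperature.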

[19] = qHTS assay to identify small molecule agonists of the NFkB signaling pathway - cell viability counter screen (AID 1159515; calls by dose curve; also: nearly all actives have a fitted effect of over 55% in size)
Method in brief: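 Using the same wells as the NFkB reporter read, ME-180 NFkB-bla cells given compounds for 5 hr were assessed for viability via CellTiter-Glo, with luminescence taken after a 30 min room-temperature incubation.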

Measured: Potency

O=C1NC2NC(=O)NC2N1 (stereo unspecified)
inactive: [1] | [2] | [3] | [4] | [5] | [6] | [7] | [8] | [9] | [10] | [11] | [12] | [13] | [14] | [15] | [16] | [17]

CCCC(C)CC (stereo unspecified)
inactive: [1] | [18] | [2] | [19] | [5] | [6] | [7] | [8] | [9] | [10] | [11] | [12] | [13] | [14] | [16]

Cc1ccccc1OCC1CO1 (stereo unspecified)
inactive: [1] | [18] | [2] | [19] | [4] | [5] | [6] | [7] | [8] | [9] | [10] | [11] | [12] | [13] | [14] | [16] | [17]

CCc1nccnc1C
inactive: [1] | [18] | [2] | [19] | [5] | [6] | [7] | [8] | [9] | [10] | [11] | [12] | [13] | [14] | [15] | [16] | [17]

CC(C)C(=O)c1ccccc1
inactive: [1] | [18] | [2] | [19] | [3] | [5] | [6] | [8] | [9] | [11] | [12] | [13] | [14] | [15] | [16] | [17]

C=CCOc1c(Br)cc(C(C)(C)c2cc(Br)c(OCC=C)c(Br)c2)cc1Br
inactive: [1] | [18] | [2] | [19] | [5] | [6] | [7] | [8] | [9] | [10] | [11] | [12] | [14] | [15] | [16] | [17]

Cc1cc(O)c2c(c1)C(=O)c1cccc(O)c1C2=O
inactive: [1] | [18] | [2] | [19] | [4] | [5] | [6] | [8] | [9] | [10] | [11] | [12] | [13] | [14] | [15] | [16] | [17]

c1ccc(CNc2ncnc3nc[nH]c23)cc1
inactive: [1] | [18] | [2] | [19] | [4] | [5] | [6] | [7] | [8] | [9] | [10] | [11] | [12] | [13] | [15]

C=C[C@@H](C)CCC=C(C)C
inactive: [1] | [2] | [19] | [4] | [5] | [6] | [7] | [8] | [9] | [10] | [11] | [12] | [13] | [15] | [16] | [17]
